Assay outcomes deposited in PubChem by National Center for Advancing Translational Sciences (NCATS).
Hits are enriched below; roughly 5.5% of the tested compounds scored in any of these assays.
VP16 counter: inhibits Gal4-VP16 luciferase reporter, ROR gamma counter-screen | Drosophila S2 Gal4-VP16 UAS-luciferase, luminescence, 20 h | Potency, µM (top dose mostly 53.6 µM), for the others: top-dose activity, negative = inhibition, hits mostly inhibitors | hit rate 3.5% among 310,000;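 further: Gal4-VP16 expression switched on by copper sulfate through the metallothionein promoter; on the % scale 0 is the no-effect control and ±100 the full control effect; nearly all actives have a fitted effect of over 50% in size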
RORgamma inh: blocks mouse ROR gamma transcriptional activity; Drosophila S2 Gal4-RORgamma UAS-luciferase reporter, 20 h; Potency, µM (doses to about 53.6 µM), for inactives: at the top dose activity change, negative = inhibition, most hits filed as inhibitors; hit rate 5.4% among 310,000; AID 2551; further: on the % scale 0 is the no-effect control and ±100 the full control effect; nearly all actives have a fitted effect of over 60% in size
Target sequence (P51450 whole entry, looked up, the tested form may be a part): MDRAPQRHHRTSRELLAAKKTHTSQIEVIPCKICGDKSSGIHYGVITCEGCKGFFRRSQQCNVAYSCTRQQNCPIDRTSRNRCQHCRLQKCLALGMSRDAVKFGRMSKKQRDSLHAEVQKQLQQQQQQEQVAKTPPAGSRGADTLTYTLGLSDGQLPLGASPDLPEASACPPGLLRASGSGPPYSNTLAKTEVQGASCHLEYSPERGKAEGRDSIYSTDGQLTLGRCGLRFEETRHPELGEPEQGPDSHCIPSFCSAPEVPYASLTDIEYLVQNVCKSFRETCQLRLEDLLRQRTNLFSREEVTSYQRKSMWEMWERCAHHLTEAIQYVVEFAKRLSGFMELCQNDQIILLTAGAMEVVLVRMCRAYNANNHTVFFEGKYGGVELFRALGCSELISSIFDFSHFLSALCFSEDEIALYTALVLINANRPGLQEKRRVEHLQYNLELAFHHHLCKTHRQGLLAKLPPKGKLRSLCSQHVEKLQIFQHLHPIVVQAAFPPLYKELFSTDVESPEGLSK
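Using a luciferase readout, inhibitors were identified by reduced reporter activity in Drosophila cells coexpressing a copper-inducible Gal4–ROR gamma fusion and UAS-driven Photinus luciferase, incubated 20 hr after 700 uM copper sulfate.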
Mito fusion yeast: inhibitors of mitochondrial division or activators of mitochondrial fusion; S. cerevisiae fusion-defective mutant growth rescue, CellTiterGlo 48 h; Potency, µM (series often up to 46.1 µM), for inactives: at the highest dose growth rescue (activation), usual class: activators; hit rate 0.23% among 320,000; further: % of control where 0% means no effect; nearly all actives have a fitted effect of over 45% in size
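Temperature-sensitive fusion-defective S. cerevisiae (e.g. fzo1-1, mgm1-5) were grown with compound in YPEG medium (3% ethanol, 3% glycerol) for 48 hours at 37C. Growth rescue was measured as viability by CellTiterGlo luminescence after 10 minutes at ambient.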
uPA surface inh: inhibitors of cell surface uPA generation; AID 540303; Potency, µM (doses to about 38.3 µM), without a hit: at the top dose activity change, negative = inhibition, hits mostly inhibitors; cell surface uPA generation assay, qHTS; hit rate 0.31% among 330,000; active means well fitted inhibition curve with a large enough effect; inconclusive means small, poorly fitted or top-dose-only effect; inactive means no such curve, though single readings can be large or run the other way; tested in mouse RAW 264.7 cells; further: on the % scale 0 is the no-effect control and ±100 the full control effect; nearly all actives have a fitted effect of over 55% in size
a7 integrin act: integrin-mediated muscular dystrophy alleviation activation; alpha7betagal myoblasts, beta-gal FDG fluorescence, 48 h; Potency, µM (top dose mostly 38.3 µM), for the others: at the highest dose activation, actives largely listed as activators; hit rate 0.064% among 350,000; AID 624291;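 further: 100% = response of the positive control SU9516; nearly all actives have a fitted effect of over 60% in size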
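alpha7betagal+/- myoblasts (passage 13, 250/well) treated 48 h at 37C with compounds at 1:260 dilution of DMSO stock. Lysed, then beta-galactosidase activity read as FDG fluorescence (ex 480/em 540) after 30 min, with pre-read for autofluorescence.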
Chronic BCR inh: inhibitors of chronic active B-cell receptor signaling; ABC-DLBCL IkBa-CBG/CBR reporter, luminescence ratio, 4 h; Potency, µM (titrated, usually from 46.1 µM), without a hit: at the top dose activity change, negative = inhibition, usual class: inhibitors; hit rate 0.05% among 340,000; AID 493014; active means well fitted inhibition curve with a large enough effect in the signal ratio, with a control signal flat, not every such curve was filed as active; inconclusive means small, poorly fitted or top-dose-only effect, or effect the other way, or a change in a side signal; the % refers to the signal ratio;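 further: plate controls were basal doxycycline-induced cells for no effect and cells given 10 µM MG132 for full effect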
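TMD8 human ABC-DLBCL cells with doxycycline-inducible IκBα–green luciferase fusion and unfused red luciferase, in 0.5% FBS medium; compounds up to 46 uM, 4 h at 37C. Green/red luminescence ratio, filter-overlap corrected, fitted to concentration-response curves.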
Starred values were filed as active, the others as inactive; u = inconclusive; x = not tested or not shown; [ ] = another dose, or the depositor's remark. Unless noted, the call rests on the fitted dose curve; in most records, active means well fitted curve in the direction sought with a large enough effect; inconclusive means small, poorly fitted or top-dose-only effect, or another doubt; inactive means no such curve, though single readings can be large; an effect the other way counts as inactive or inconclusive. Potency means the concentration at half of the fitted maximal effect.

SMILES | VP16 counter | RORgamma inh | Mito fusion yeast | uPA surface inh | a7 integrin act | Chronic BCR inh
CCN1CCN(CCNC(=O)c2ccc(/C=C3/Sc4ccccc4N(Cc4ccccc4C)C3=O)cc2)CC1 | 18µM* | u | -7% | -12% | -49% | u
CC(=O)c1cccc(NC(=S)NC(=O)c2ccccc2Cl)c1 | -86% | 13µM* | 0% | 6% | 8% | u
COc1cc(OC)c2c(-c3cccc(-c4ccc(O)cc4)c3)cc(=O)oc2c1 | u | -1% | x | u | -9% | u
CC(Nn1cnnc1)c1cc(Cl)ccc1O (stereo unspecified) | 2% | -1% | -3% | 1% | 2% | -1%
CNC(=S)Nc1cc(OC)ccc1OC | u | 11µM* | 1% | -2% | 22% | u
COc1ccc(C(=O)NC(=S)Nc2cccc(Cl)c2N2CCOCC2)cc1[N+](=O)[O-] | 5µM* | 1.8µM* | 0% | x | 0% | 5%
CCc1ccc(S(=O)(=O)/N=C2\C=C(Nc3ccc(O)cc3)C(=O)c3ccccc32)cc1 | 11µM* | 10µM* | -38% | -3% | -2% | u
COc1ccc(C(=O)Nc2ccccc2C(=O)N/N=C/c2cccc3ccccc23)cc1 | 0.79µM* | 1µM* | -19% | -4% | -4% | -10%
O=C(NNC(=O)c1cccc(Br)c1)Nc1ccc(Cl)cc1 | 5% | -20% | 1% | 6% | 10% | 1%
Cc1ccc(CCNC(=O)c2cc(-c3ccncc3)nc3ccc(S(=O)(=O)N4CCOCC4)cc23)cc1 | 3% | -5% | -7% | 8% | u | 9%
Cc1oc(-c2ccccc2F)nc1CS(=O)(=O)CC(=O)NCCCc1ccccc1 | -11% | 16% | -3% | -3% | -5% | 5%
O=C(Nc1cccc(C(F)(F)F)c1)C1CCN(S(=O)(=O)c2ccc(N3CCCC3=O)cc2)CC1 | 13µM* | u | 0% | u | -29% | 5%
CC1(C)CC(=O)C2=C(C1)N(c1ccc(F)cc1)C(=O)NC2(C(F)(F)F)C(F)(F)F | -7% | 11µM* | 1% | x | 10% | 2%
O=C(Nc1nnc(-c2ccc(F)cc2)o1)c1ccc(S(=O)(=O)N2CCOCC2)cc1 | 0.71µM* | 0.63µM* | 2% | -8% | -33% | 6%
Cc1ccc(NC2CCCN(C(=O)CN3C(=O)CSC3=O)C2)cc1C (stereo unspecified) | -10% | 1% | 0% | -13% | -12% | -1%
C=CCCn1c(Cl)c(C#N)sc1=O | -19% | -5% | x | x | x | x
O=C(N/N=C\c1cc(Br)ccc1O)c1ccc(S(=O)(=O)N2CCCCC2)cc1 | 4µM* | 3.5µM* | -1% | -19% | 6% | 2%
COc1ccc(-c2nn(-c3ccccc3)cc2C(=O)O)cc1 | -27% | 4% | 1% | -8% | 14% | u
CCn1c(COc2ccccc2)nc2ccccc21 | u | u | -1% | -4% | 24% | 16%
COc1ccc(OC(=O)C(C)N2C(=O)c3ccccc3C2=O)cc1 (stereo unspecified) | -5% | -18%[1.91 µM] | -1% | -7% | 7% | -2%
CC(C)CC1Nc2ncnc(N3CCCCC3)c2N(Cc2ccc(Br)cc2)C1=O (stereo unspecified) | x | x | 22µM* | u | 6% | 0%
O=C(C1CC(=O)N(c2ccc3c(c2)OCCO3)C1)N1CCN(S(=O)(=O)c2cccc(F)c2)CC1 (stereo unspecified) | x | x | x | 0% | 19% | x
CCc1nnc(N/N=C\c2ccc(OC(C)=O)c(OC)c2)n1N | u | u | -47% | u | -20% | -5%
COc1cccc(/C=C/C(=O)NNC(=O)c2ccco2)c1OC | x | x | 1% | 2.8µM* | 3% | u
Nc1c(C(=O)Nc2ccccc2Cl)nnn1-c1ccc2c(c1)OCCO2 | u | 0.056µM* | 3% | 0% | 12% | -2%
CC[C@H](C)[C@H](NC(=O)[C@H](CCC(=O)O)NC(=O)[C@H](CO)NC(=O)[C@@H](NC(=O)[C@@H](N)CO)C(C)C)C(=O)N[C@@H](CCC(N)=O)C(=O)N[C@@H](CC(C)C)C(=O)N[C@@H](CCSC)C(=O)N[C@@H](Cc1cnc[nH]1)C(=O)N[C@@H](CC(N)=O)C(=O)N[C@@H](CC(C)C)C(=O)NCC(=O)N[C@@H](CCCCN)C(=O)N[C@@H](Cc1cnc[nH]1)C(=O)N[C@@H](CC(C)C)C(=O)N[C@@H](CC(N)=O)C(=O)N[C@@H](CO)C(=O)N[C@@H](CCSC)C(=O)N[C@@H](CCC(=O)O)C(=O)N[C@@H](CCCNC(=N)N)C(=O)N[C@H](C(=O)N[C@@H](CCC(=O)O)C(=O)N[C@@H](Cc1c[nH]c2ccccc12)C(=O)N[C@@H](CC(C)C)C(=O)N[C@@H](CCCNC(=N)N)C(=O)N[C@@H](CCCCN)C(=O)N[C@@H](CCCCN)C(=O)N[C@@H](CC(C)C)C(=O)N[C@@H](CCC(N)=O)C(=O)N[C@@H](CC(=O)O)C(=O)N[C@H](C(=O)N[C@@H](Cc1cnc[nH]1)C(=O)N[C@@H](CC(N)=O)C(=O)N[C@@H](Cc1ccccc1)C(=O)N[C@H](C(=O)N[C@@H](C)C(=O)N[C@@H](CC(C)C)C(=O)NCC(=O)O)C(C)C)C(C)C)C(C)C | 3% | -2% | x | x | x | x
Cc1ccc(NC(=O)CN2C(=O)NC3(CCCCC3C)C2=O)cc1S(=O)(=O)N1CCCCC1 (stereo unspecified) | x | x | -4% | -2% | -7% | -12%
CC(C)(O)CN(C(=O)c1ccc([N+](=O)[O-])cc1)C1CCCC1 | x | x | x | 4% | 16% | x
